Experimental data published in PubChem BioAssay (NCATS).
Values joined by “and” are separate entries in the source; they are usually repeats but may differ in a detail not shown here. Equal values may be shown once. Inconclusive results are not listed. Where a call stands in place of a potency, no number is given. Some structures have more than one record in an assay (separate samples or runs), and their calls can disagree. Active and inactive are the calls of the source. The call rests on the fitted dose curve; in most records, active means well fitted curve in the direction sought with a large enough effect; inconclusive means small, poorly fitted or top-dose-only effect, or another doubt; inactive means no such curve, though single readings can be large; an effect the other way counts as inactive or inconclusive.

Experiments:
[1] = Viability qHTS for spleen associated tyrosine kinase inhibitor (SYKi) drug resistant MV4-11 cells (AID 1963824); further: nearly all actives have a fitted effect of over 35% in size; further: potency means the concentration at half of the fitted maximal effect
How it was run: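 SYK inhibitor-resistant MV4-11 AML cells, 500 per well, added to predispensed compounds and incubated 72 hr at 37 C, 5% CO2. Viability measured by CellTiter-Glo luminescence after 10 min at room temperature.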

[2] = Quantitative highthroughput screen to assess conditional lethalithy of NOMO1 cells grown in RPMI1640 with untreated serum (RPMI+s) (AID 1963876); further: nearly all actives have a fitted effect of over 35% in size; further: potency means the concentration at half of the fitted maximal effect
How it was run: (§1)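 Each medium arm—HPLM with 10% dialyzed FBS, or RPMI1640 with 5 mM glucose and 10% untreated or dialyzed FBS—was screened against an 11-point, 3-fold compound titration for 48 h at 37 °C, with CellTiter-Glo luminescence as endpoint.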

[3] = Quantitative highthroughput screen to assess conditional lethalithy of NOMO1 cells grown in Human Plasma-Like Medium with dialyzed fetal bovine serum (HPLM+ds) (AID 1963878); further: nearly all actives have a fitted effect of over 35% in size; further: potency means the concentration at half of the fitted maximal effect
How it was run: as §1

[4] = Quantitative highthroughput screen to assess conditional lethalithy of P12 Ichikawa cells grown in Human Plasma-Like Medium with dialyzed fetal bovine serum (HPLM+ds) (AID 1963879); conditions: Potency: viability; further: nearly all actives have a fitted effect of over 35% in size; further: potency means the concentration at half of the fitted maximal effect; on Viability: series mostly up to about 46 µM
How it was run: as §1

[5] = Quantitative highthroughput screen to assess conditional lethalithy of P12 Ichikawa cells grown in RPMI1640 with untreated serum (RPMI+s) (AID 1963881); conditions: Potency: viability; further: nearly all actives have a fitted effect of over 35% in size; further: potency means the concentration at half of the fitted maximal effect; on Viability: series mostly up to about 46 µM
How it was run: as §1

[6] = Cellular viability qHTS for adrenocortical cancer (ACC) cell line SW-13 (AID 1963989); conditions: SW-13 ACC cells viability, CellTiter-Glo, 48 h; activity (max response): stronger effect = lower value; further: nearly all actives have a fitted effect of over 65% in size; further: potency means the concentration at half of the fitted maximal effect;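 on activity (max response): cells grown in serum-free medium with ITS supplement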
How it was run: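 Luminescent ATP read-out (CellTiter-Glo, 20 min at room temperature) measured metabolically competent SW-13 cells after 48 h compound treatment. Final concentrations spanned up to 46 uM; bortezomib served as positive control.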

[7] = Cellular viability qHTS for adrenocortical cancer (ACC) cell line NCI-H295R (AID 1963990); further: nearly all actives have a fitted effect of over 60% in size; further: potency means the concentration at half of the fitted maximal effect
How it was run: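 IC50 and maximal efficacy derive from four-parameter logistic modelling of titration curves, with reads scaled between DMSO-only wells (0%) and doxorubicin hydrochloride (100% inhibition). Compounds spanned up to 46 uM over 48 h.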

[8] = Quantitative highthroughput screen to assess conditional lethalithy of NOMO1 cells grown in RPMI1640 with dialyzed fetal bovine serum (RPMI+ds) (AID 1963877); further: series mostly up to about 46 µM; nearly all actives have a fitted effect of over 30% in size
How it was run: as §1

[9] = Quantitative highthroughput screen to assess conditional lethalithy of P12 Ichikawa cells grown in RPMI1640 with dialyzed fetal bovine serum (RPMI+ds) (AID 1963880); conditions: Potency: P12-Ichikawa viability; further: nearly all actives have a fitted effect of over 35% in size; further: potency means the concentration at half of the fitted maximal effect
How it was run: as §1

[10] = Quantitative highthroughput screen to assess conditional lethalithy of SEM cells grown in Human Plasma-Like Medium with dialyzed fetal bovine serum (HPLM+ds) (AID 1963882); further: nearly all actives have a fitted effect of over 35% in size; further: potency means the concentration at half of the fitted maximal effect; on Viability: series mostly up to about 46 µM
How it was run: as §1

[11] = Quantitative highthroughput screen to assess conditional lethalithy of SEM cells grown in RPMI1640 with unreated serum (RPMI+s) (AID 1963883); further: nearly all actives have a fitted effect of over 35% in size; further: potency means the concentration at half of the fitted maximal effect
How it was run: as §1

[12] = Quantitative highthroughput screen to assess conditional lethalithy of SEM cells grown in RPMI1640 with dialyzed fetal bovine serum (RPMI+ds) (AID 1963884); further: nearly all actives have a fitted effect of over 35% in size; further: potency means the concentration at half of the fitted maximal effect; on Viability: series mostly up to about 46 µM
How it was run: as §1

Row | SMILES | Potency [1] | Potency [2] | Potency [3] | Potency [4] | Potency [5] | activity (max response) [6] | Potency [7] | Potency [8] | Potency [9] | Potency [10] | Potency [11] | Potency [12] | Potency [6]
1 | CN(C)c1ccc(-c2nc3ncc(Cl)c(N4CCN(CC(=O)Nc5nccs5)CC4)c3[nH]2)cc1 | 0.645 µM (active) | inactive | 18.7 µM (active) | inactive | inactive | -12.9% (inactive) | inactive | – | – | – | – | – | –
2 | CC(C)c1ccccc1Cc1cc(C(=O)Nc2ccc(S(=O)(=O)c3ccccc3C(C)(C)C)cc2)c(O)c(O)c1O | 7.42 µM (active) | – | inactive | inactive | inactive | – | – | inactive | inactive | inactive | inactive | – | –
3 | Nc1nc2[nH]cc(CCc3ccc(C(=O)N[C@@H](CCC(=O)O)C(=O)O)cc3)c2c(=O)[nH]1 | 0.263 µM (active) | inactive | – | – | – | – | 3.16 µM (active) | – | – | – | – | – | –
4 | CN(C)CCCNC(=O)c1ccc(-c2cc(O)c3ncccc3c2)cc1 | 5.17 µM (active) and 14.8 µM (active) | inactive | – | inactive | – | – | 12.6 µM (active) | – | inactive | – | – | – | –
5 | O=C(O)c1ccc2cc(-c3ccc(O)c(C45CC6CC(CC(C6)C4)C5)c3)ccc2c1 | 0.417 µM (active) | 1.05 µM (active) | – | 0.59 µM (active) | 0.469 µM (active) | – | – | – | 0.418 µM (active) | 0.372 µM (active) | 0.372 µM (active) | 0.235 µM (active) | –
6 | CS(=O)(=O)c1ccc(-c2cnc(N)c(C(=O)Nc3ccccc3)n2)cc1 | 2.91 µM (active) | inactive | – | – | 8.33 µM (active) | – | – | – | – | 8.33 µM (active) | 9.35 µM (active) | 8.33 µM (active) | –
7 | C=C(C)[C@@H]1CC[C@]2(C(=O)O)CC[C@]3(C)[C@H](CC[C@@H]4[C@@]5(C)CC[C@H](O)C(C)(C)[C@@H]5CC[C@]43C)[C@@H]12 | 2.95 µM (active) | inactive | inactive | – | inactive | 19.8% (inactive) | inactive | – | inactive | inactive | – | – | –
8 | COc1ncc(-c2ccc3nccc(-c4ccnnc4)c3c2)cc1NS(=O)(=O)c1ccc(F)cc1F | 58 nM (active) and 132 nM (active) | 0.105 µM (active) | – | – | 0.743 µM (active) | – | 0.0282 µM (active) | – | 2.09 µM (active) | 0.469 µM (active) | – | – | 1.12 µM (active)
9 | O=C(NCC1CCCCN1)c1cc(OCC(F)(F)F)ccc1OCC(F)(F)F (configuration not stated) | inactive | 0.332 µM (active) | – | 1.87 µM (active) | 1.66 µM (active) | -4.23% (inactive) | inactive | – | 2.96 µM (active) | – | – | inactive | –
10 | CC[C@H](C)n1cc(C)c2c(C(=O)NCc3c(C)cc(C)[nH]c3=O)cc(-c3ccc(N4CCNCC4)nc3)cc21 | 10.5 µM (active) | inactive | – | inactive | inactive | – | 28.2 µM (active) | – | inactive | inactive | inactive | inactive | –
11 | CN1CCN(C2=Nc3cc(Cl)ccc3Nc3ccccc32)CC1 | inactive | inactive | – | – | inactive | -14.9% (inactive) | – | – | inactive | – | – | – | –
12 | CCCCCCCCCCCCCCCC(=O)O[C@H]1[C@@H](O)[C@@H](O)[C@@H]([C@H](NC(=O)[C@@H]2C[C@@H](CCC)CN2C)[C@H](C)Cl)O[C@@H]1SC | 23.5 µM (active) | 11.8 µM (active) | – | inactive | inactive | 13.6% (inactive) | inactive | – | inactive | inactive | inactive | inactive | –
13 | CCOc1cc(CC(=O)N[C@@H](CC(C)C)c2ccccc2N2CCCCC2)ccc1C(=O)O | inactive | 0.332 µM (active) | – | 2.35 µM (active) | 2.64 µM (active) | – | 25.1 µM (active) | – | 3.32 µM (active) | inactive | inactive | – | –
14 | O=C(NC1CC1)c1cccc(-c2ccc3c(NC(=O)C4CC4)n[nH]c3c2)c1 | 4.68 µM (active) | 23.5 µM (active) | – | – | 11.8 µM (active) | – | 15.8 µM (active) | – | 11.8 µM (active) | 16.6 µM (active) | – | 16.6 µM (active) | 3.55 µM (active)
15 | Cc1ccc(-n2[nH]c(C)c(N=Nc3cccc(-c4cccc(C(=O)O)c4)c3O)c2=O)cc1C | 13.3 µM (active) | inactive | – | 16.6 µM (active) | – | 7.78% (inactive) | – | – | – | – | – | – | –
16 | Cc1ccc(C)c(OCCCC(C)(C)C(=O)O)c1 | inactive and 14.8 µM (active) | – | inactive | inactive | inactive | 2.23% (inactive) and -5.29% (inactive) | inactive | inactive | inactive | inactive | inactive | inactive | –
17 | CCn1nnc2c(N3CCOCC3)nc(-c3ccc(NC(=O)Nc4ccc(C(=O)N5CCN(C)CC5)cc4)cc3)nc21 | 29.1 nM (active) and 46.8 nM (active) | inactive | – | – | – | – | inactive | – | – | – | – | – | –
18 | CCCNCC(O)COc1ccccc1C(=O)CCc1ccccc1 (configuration not stated) | 15 µM (active) and 16.6 µM (active) | – | inactive | inactive | inactive | – | – | inactive | inactive | inactive | inactive | inactive | –
